Compound activity from PubChem.
SMARCA2 act = SMARCA2 function activation, primary screen. MG213 cells, MMTV-luciferase reporter, dexamethasone, overnight. activation, % at 9.1 µM. 370,000 compounds, 1% hits. AID 652017; in the data active = activation above about 7.8%;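 note: 0% = vehicle wells and 100% = reference activator wells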
DAX1 inh-1 = inhibitors of human orphan nuclear receptor DAX1 (NR0B1). 340,000 compounds, 0.99% hits. P51843. AID 504766. inhibition, % at 6.75 µM. HEK293 Gal4-DAX1 luciferase reporter, luminescence;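 active = inhibition above the mean over all tested compounds plus 3 SD, cut at about 4.2% in these data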;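 note: 0% = DAX1-transfected cells with DMSO and 100% = empty-vector control cells with DMSO; inhibition shows as a rise in luminescence from relieved DAX1 repression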
Target sequence (P51843 207-470 limits assumed): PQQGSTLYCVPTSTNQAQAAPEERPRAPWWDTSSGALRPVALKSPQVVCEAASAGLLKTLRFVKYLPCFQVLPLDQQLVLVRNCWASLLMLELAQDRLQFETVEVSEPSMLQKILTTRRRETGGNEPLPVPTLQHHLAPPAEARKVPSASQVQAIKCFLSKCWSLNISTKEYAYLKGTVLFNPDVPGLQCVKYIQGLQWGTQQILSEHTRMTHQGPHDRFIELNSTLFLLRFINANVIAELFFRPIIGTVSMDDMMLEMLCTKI
hgDAF12 agonist = activates the H. glycines DAF-12 receptor ligand-binding domain | HEK293 GAL4-hgDAF12 UAS-luciferase reporter, agonist luminescence; normalized to butyrate control | activation, % at 6.8 µM | 370,000 compounds, 1.8% hits;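 active = activation above a cutoff set at the mean of all screened compounds plus 3 SD, cut at about 10% in these data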;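 note: 0% = DMSO wells and 100% = sodium butyrate wells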
DAX1 inh-2 = DAX1 (NR0B1) inhibition, primary screen. HEK293T StAR-luciferase reporter, SF-1/DAX-1 repression relief. 370,000 compounds, 1.1% hits. inhibition, % at 6.8 µM. AID 652010;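 active = inhibition above the mean over all tested compounds plus 3 SD, cut at about 3.6% in these data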;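 note: 0% = DAX-1 cells with DMSO and 100% = cells lacking DAX-1 with DMSO; higher inhibition means more luminescence from relief of DAX-1 repression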
hcDAF12 agonist = H. contortus DAF-12 activation, primary screen. HEK293 hcDAF-12 lit1-tk-luc reporter, luminescence; 0% DMSO, 100% Δ7-dafachronic acid. activation, % at 6.8 µM. 370,000 compounds, 1.4% hits. AID 652067;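 active = activation above the mean of all tested compounds plus 3 SD, cut at about 5.5% in these data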;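 note: 100% = response to 3 µM Δ7-dafachronic acid high control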
ssDAF-12 act = activates DAF-12 receptor from parasite S. stercoralis. HEK293 ssDAF-12/GRIP1 lit1-tk-luc reporter, luminescence; % of 3 µM dafachronic acid response. 370,000 compounds, 1% hits. activation, % at 6.8 µM;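 active = activation above the mean over all tested compounds plus 3 SD, cut at about 0.9% in these data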;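 note: 0% = DMSO-only wells and 100% = 3 µM delta7-dafachronic acid wells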
Active calls of the source: *; . = no result shown. Rows were chosen to be rich in hits. Some 4.8% of all compounds tested hit in one or more screens of this group.

SMILES	SMARCA2 act	DAX1 inh-1	hgDAF12 agonist	DAX1 inh-2	hcDAF12 agonist	ssDAF-12 act
CCc1ccc2oc(-c3ccc(NC(C)=O)cc3)nc2c1	-1.5	3.0	10.8*	1.8	5.8*	1.1*
O=C(CN1C(=O)NC2(CCc3ccccc32)C1=O)c1ccc(Cl)cc1 (stereo not drawn)	-0.5	0.5	0.9	1.0	-0.6	-1.0
O=C(c1ccc(NS(=O)(=O)c2cccs2)cc1)N1CCOCC1	0.3	0.1	-0.3	-1.5	0.0	-1.1
Cc1ccc(NC(=O)CCCC2CCCCC2)c(O)c1	2.0	1.4	8.0	2.6	2.5	-0.5
CC(=O)N1CCN(c2ccc(NC(=O)c3ccccc3)cc2)CC1	-0.1	5.8*	8.3	0.5	1.5	-0.6
CCN1CCCC1CNC(=O)c1cc2c(-c3ccc(Cl)cc3)nn(C)c2s1 (stereo not drawn)	.	4.6*	.	.	.	.
COCCNC(=O)C1(C)CCCN(C(=O)c2cccc(C#N)c2)C1 (stereo not drawn)	-2.5	.	2.4	0.5	0.9	0.2
O=C(/C=C/c1cccs1)Nc1ccc(N2CCOCC2)c(S(=O)(=O)Nc2cc(Cl)ccc2Cl)c1	-3.6	-0.8	4.7	0.0	5.7*	-1.0
CCC(C)Sc1nnc(NC(=O)C2CCN(C(=O)c3ccco3)CC2)s1 (stereo not drawn)	-3.5	0.2	0.2	0.3	0.4	-1.1
O=C(N/N=C\c1ccc(-c2cccc(Cl)c2)o1)C(=O)NC1CCCC1	0.2	7.0*	-0.2	0.3	-0.5	-0.9
COc1ccc(C2N(c3ccc(OC)cc3)C(=O)C3CCCN32)cc1 (stereo not drawn)	0.2	5.3*	1.8	0.4	-1.1	-0.8
O=C(O)CC(NC(=O)Cc1ccc([N+](=O)[O-])cc1)c1ccc2c(c1)OCO2 (stereo not drawn)	-0.6	4.4*	-0.7	0.1	-0.7	-0.4
O=c1c2cc(NC(=S)N3CCCCC3)ccc2nc2n1CCCCC2	-2.6	0.0	5.3	-0.5	0.2	1.1*
Cc1ccccc1S(=O)(=O)NC(=O)C1(C)CCN1C(=O)c1c(C)noc1C (stereo not drawn)	-2.0	.	3.7	-0.2	-0.5	-0.8
COc1ccc(Nc2cc3n(c(=O)n2)CCc2cc(OC)c(OC)cc2-3)cc1	6.9	-1.4	-4.8	-0.1	-4.4	-1.4
CSc1nc2c(=O)[nH]cnc2s1	-2.0	.	1.9	0.1	0.8	-1.1
Cc1ccc(N2CC(C(=O)Nc3nnc(SCc4ccccn4)s3)CC2=O)cc1 (stereo not drawn)	0.1	0.5	-1.5	-0.3	-0.4	-1.1
COc1ccc(-c2nc(CN3CCC(C(=O)N4CCOCC4)CC3)c(C)o2)c(OC)c1	2.9	-0.4	0.1	0.6	-0.3	-0.6
O=[N+]([O-])c1ccc(NCCCN2CCC(C(O)(c3ccccc3)c3ccccc3)CC2)cc1	-4.6	.	1.2	0.3	-0.8	-0.2
O=C(Nc1ccccc1)OC1CC2CC1C1CCCC21 (stereo not drawn)	0.2	1.5	12.3*	3.4	0.3	0.0
CCOC(=O)N1CCC(NC(=O)c2ccc(Cl)cc2)CC1	-6.1	1.2	0.2	0.1	2.1	-0.7
c1ccc(CSc2ccc(-c3cccs3)nn2)nc1	3.2	0.5	11.9*	3.8*	0.3	-0.7
CCc1cccc(NC(=O)CC2Oc3ccccc3NC2=O)c1 (stereo not drawn)	0.0	1.0	-4.6	-0.2	-1.4	-0.6
CC(C)OCCCNC(=S)NNC(=O)c1ccc(Cl)c(Cl)c1	4.4	-1.3	10.6*	0.5	-0.2	-0.8
O=C(C[C@@H]1C[C@@H]2c3cc(NC(=O)C4CCC4)ccc3O[C@@H]2[C@@H](CO)O1)NCc1ccc(Cl)cc1	-4.5	-0.7	0.5	-0.9	-2.5	-1.1
SMILES	SMARCA2 act	DAX1 inh-1	hgDAF12 agonist	DAX1 inh-2	hcDAF12 agonist	ssDAF-12 act
COc1ccc(C(=O)C2CCCN(C(=O)Cn3nc(C)cc3C)C2)cc1F (stereo not drawn)	-0.1	2.3	-0.8	-0.4	-0.2	-1.2
CCN(CC(=O)NCc1cccs1)C(=O)c1ccc(NS(=O)(=O)c2cccc([N+](=O)[O-])c2)cc1	2.5	4.8*	0.5	1.3	0.6	-0.7
c1ccc(Sc2ccncc2)cc1	7.0	5.7*	-0.5	-0.4	1.4	-0.7
COc1ccc(OC)c(-c2nc(C(=O)NCCCN3CCOCC3)cc3c2[nH]c2ccccc23)c1	2.5	3.5	-1.6	0.9	3.8	1.0*
COc1ccc2c(c1)c(-c1csc(N)n1)c(C)n2C	-0.6	0.0	3.9	0.3	3.7	0.1
O=C(COC(=O)C1CCN(/C=C/C(=O)C(F)(F)F)CC1)Nc1cccc(F)c1	-0.8	0.9	0.0	0.2	6.0*	-0.3
CCOC(=O)c1ccc2[nH]c3ccccc3c2c1	3.2	8.0*	10.7*	0.6	3.2	-0.1
CC1=C(C(=O)N(C(C)C)C(C)C)CC(CC(=O)NCc2ccco2)C(=O)N1CCCN1CCCC1=O (stereo not drawn)	-1.1	.	-1.2	-0.4	-1.4	-0.9
CCC1(c2ccccc2)SC(N)=NC1=O (stereo not drawn)	1.5	6.6*	1.9	-0.2	-0.3	-0.8
CCNC(=O)Nc1ccc(-n2nc(C)c(C(=O)OCC)c2C)nc1	-0.7	4.8*	-0.9	-0.4	0.9	-0.8
CNc1cncc(-c2cccc(OC)c2F)n1	2.3	.	9.4	4.2*	3.0	0.6
CN(C)c1ccc(/C=C2\CCC/C(=C\c3ccccc3)C2=O)cc1	-2.7	-1.1	1.9	-0.6	3.0	-0.9
Cc1cc2nc(-c3ccc(Cl)cc3)c(CC3CCCCC3)n2c(C)c1Br	1.1	.	3.8	3.5	6.1*	1.4*
O=CNc1ccc2c(c1)Cc1cc([N+](=O)[O-])ccc1-2	4.4	-2.8	7.6	-4.1	0.2	-1.0
O=S(=O)(NCc1ccccc1)NCc1cccc(C(F)(F)F)c1	2.2	4.7*	-2.1	0.2	-2.6	-0.8
COc1ccccc1NC(=O)COC(=O)C1CCN(/C=C/C(=O)C(F)(F)F)CC1	-2.0	3.2	-2.1	-0.1	-0.2	-1.7
COc1ccccc1CNC(=O)C1CC(c2ccccc2[N+](=O)[O-])=NO1 (stereo not drawn)	-1.6	-0.7	1.1	0.1	6.1*	-0.3
CCSc1nnc(NC(=O)c2cc(C)nc3ccccc23)s1	-1.3	0.3	-0.2	-1.0	0.4	-0.6
COc1ccc([C@@H]2C=C(C(=O)O)O[C@H](OCCCCO)C2)cc1	3.2	0.9	2.6	-0.2	0.7	-1.2
O=C(c1ccc(Cl)nc1)N1CCN(C/C=C/c2ccccc2)CC1	-1.2	-1.2	-4.1	-1.0	0.2	-1.8
CCCN1CCC(NC(=O)C2CCN(C(C)=O)CC2)CC1	2.2	0.1	-1.5	0.3	0.3	-0.6
O=C(CCn1c(=O)oc2ccccc21)NCCN1CCc2ccccc2C1	-3.2	-0.1	1.0	0.1	4.0	-0.7
O=C(CSc1nc2cc(Cl)ccc2s1)c1cc2ccccc2o1	-3.4	0.3	2.8	0.6	1.6	3.4*
Cc1cccc(N2CCN(C(=O)c3ccccc3NC(=O)C3CC=CCC3C(=O)O)CC2)c1 (stereo not drawn)	-1.2	4.4*	0.4	0.0	0.5	-1.0
